# Records with an inconclusive call do not appear. Entries that show only a call come without a potency. Values without a mark were called inactive. Active and inactive are the calls of the source. Unless noted, the call rests on the fitted dose curve; in most records, active means well fitted curve in the direction sought with a large enough effect in the repeat runs; inconclusive means weak or mixed curves; inactive means no such curve, though single readings can be large; an effect the other way counts as inactive or inconclusive.
# Assays:
# [1] = qHTS assay to identify small molecule agonists of the RXR signaling pathway - cell viability counter screen (AID 1159529); further: nearly all actives have a fitted effect of over 50% in size; further: potency means the concentration at half of the fitted maximal effect; on activity change, negative = cytotoxicity: series mostly up to about 77 µM
# Summary of the method: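 Luminescence from CellTiter-Glo (30 min, RT) measured viability in the same wells as the beta-lactamase reporter readout. Cells: GeneBLAzer RXR-alpha HEK 293T, 2% charcoal-stripped FBS. Compound exposure 16 hr, 37 C.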
# [2] = qHTS assay to identify small molecule antagonists of the retinoic acid receptor (RAR) signaling pathway (AID 1159552; further: nearly all actives have a fitted effect of over 50% in size; further: potency means the concentration at half of the fitted maximal effect)
# Summary of the method: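 Luminescence from a RARE luciferase reporter in C3RL4 cells served as read-out. Cells received compounds together with 1 uM final retinol and incubated 6 hr at 37 C before detection reagent was added for 30 min at room temperature.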
# [3] = qHTS assay to identify small molecule agonists of the retinoic acid receptor (RAR) signaling pathway (AID 1159553); further: potency means the concentration at half of the fitted maximal effect
# Summary of the method: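 Luminescence was measured 30 min after luciferase reagent addition at room temperature. Before that, C3RL4 reporter cells (1,000 per well, plated overnight) were treated with compound for 6 hr at 37 C and 5% CO2.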
# [4] = qHTS assay to identify small molecule antagonists of the retinoid acid receptor (RAR) signaling pathway - cell viability counter screen (AID 1159551); further: nearly all actives have a fitted effect of over 35% in size
# Summary of the method: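 Cytotoxicity counter screen: ATP content quantified by CellTiter-Glo luminescence in C3RL4 cells treated 6 hr at 37 C with compound and retinol (1 uM final). Cells plated at 1,000/well and cultured overnight before dosing.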
# [5] = qHTS assay to identify small molecule antagonists of the estrogen related receptor (ERR) signaling pathway - cell viability counter screen (AID 1224818);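 further: series mostly up to about 46 µM; viability measured after 17.5 h of compound exposure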
# Summary of the method: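 Cytotoxicity counter screen: fluorescence from CellTiter-Fluor, added after 17.5 h compound exposure at 37 C and read 30 min later. ERR cell line seeded at 2,000 cells/well, preincubated 6 h before dosing.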
# [6] = qHTS assay to identify small molecule antagonists of the estrogen related receptor signaling pathway with the pleiotropic PPARgamma coactivator (PGC) cell viability counter screen (AID 1224822; further: series mostly up to about 46 µM)
# Summary of the method: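 Viability counter-screen read by fluorescence intensity after 30 min with CellTiter-Fluor at 37 C; PGC/ERR reporter cells were exposed to compounds for 17.5 h at 37 C following a 6 h preincubation.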
# [7] = qHTS assay to identify small molecule agonists of the estrogen related receptor (ERR) signaling pathway (AID 1224820)
# Summary of the method: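 Luminescence readout (One-Glo, 30 min RT) from NTP-supplied ERR cell line exposed to compounds for 18 h at 37 C. Cells seeded 2,000 per well and pre-incubated 6 h before pin-tool compound transfer.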
# [8] = qHTS assay to identify small molecule agonists of the estrogen related receptor signaling pathway with the pleiotropic PPARgamma coactivator (PGC) (AID 1224823)
# Summary of the method: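 Luminescence readout (One-Glo, 30 min RT) from PGC/ERR cell line treated 18 h at 37 C with pin-tool-delivered DMSO compound solutions; cells plated 6 h before dosing. Quantitative HTS format.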
# [9] = test system: estrogen-related receptor alpha (ERRalpha) with PGC-1alpha coactivator, human; assay: qHTS assay to identify small molecule antagonists of the estrogen related receptor signaling pathway with the pleiotropic PPARgamma coactivator (PGC) (AID 1224821; calls by dose curve;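 further: series mostly up to about 46 µM; lower luminescence signal means antagonism of PGC/ERR signalling; nearly all actives have a fitted effect of over 50% in size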)
# Summary of the method: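 PGC/ERR reporter cells; 6 h pre-incubation 37 C/5% CO2; pin-tool compound in DMSO, 18 h 37 C; One-Glo added, 30 min RT; luminescence read. qHTS antagonist mode.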
structure (smiles),measurement,setting,value
CCO[Si](CCCN=C=O)(OCC)OCC,Potency,[1],inactive
same,Potency,[2],inactive
same,Potency,[3],inactive
O=C(O)C(O)[C@H](O)[C@@H](O)[C@H](O)[C@H](O)CO (stereo not given in full),Potency,[1],49500 nM (active)
same,Potency,[3],inactive
CN(C)C(=O)Nc1ccccc1,Potency,[1],inactive
same,Potency,[2],inactive
same,Potency,[3],inactive
O=C(O)/C=C/c1ccc(Cn2ccnc2)cc1,outcome,[4],inactive
NC(=O)c1ncn([C@@H]2O[C@H](CO)[C@@H](O)[C@H]2O)c1O,Potency,[1],inactive
same,outcome,[4],inactive
same,Potency,[3],inactive
same,outcome,[5],inactive
same,outcome,[6],inactive
C#CC(O)C(CC)CCCC (stereo not given),outcome,[4],inactive
CCCCCCC(CCCCCCCCCCC(=O)OCC(COC(C)=O)OC(C)=O)OC(C)=O (stereo not given),outcome,[4],inactive
Nc1ccn(C2CO[C@H](CO)O2)c(=O)n1 (stereo not given in full),outcome,[4],inactive
CO[Si](CCCNCCC[Si](OC)(OC)OC)(OC)OC,outcome,[4],inactive
OCc1ccccn1,outcome,[4],inactive
CCCC=O,Potency,[1],inactive
same,Potency,[3],inactive
COC[C@H](c1ccc(C(F)(F)F)cc1)N1CCN(C2(C)CCN(C(=O)c3c(C)ncnc3C)CC2)C[C@H]1C,outcome,[4],inactive
OC1OC[C@@H](O)[C@H](O)[C@H]1O (stereo not given in full),outcome,[4],inactive
O=C(O)/C=C/c1ccc(/C=C/C(=O)O)cc1,outcome,[4],inactive
CC(C)(O)c1ccccc1,Potency,[1],inactive
same,Potency,[2],inactive
same,Potency,[3],inactive
C1=C\CC/C=C\CC/C=C\CC/1,Potency,[1],inactive
same,Potency,[3],inactive
COc1cc(C(=O)N2CCOCC2)cc(OC)c1OC,outcome,[4],inactive
CCCCCCCCC=O,outcome,[4],inactive
C1COCCO1,outcome,[4],inactive
CCn1cc(C(=O)O)c(=O)c2cc(F)c(N3CCN(C)CC3)cc21,"activity change, negative = cytotoxicity",[4],1.65% [at 19 µM]
CSc1ccc(C=O)cc1,Potency,[1],inactive
same,Potency,[2],inactive
CC(C)(O)Cc1ccccc1,outcome,[4],inactive
same,Potency,[2],inactive
same,Potency,[3],inactive
CCCCCCOC(=O)c1ccccc1O,Potency,[1],inactive
same,Potency,[2],inactive
same,Potency,[3],inactive
NC(=O)Nc1nc2ccccc2[nH]1,Potency,[1],inactive
same,Potency,[3],inactive
O=C(O)CCNC(=O)c1ccc(N=Nc2ccc(O)c(C(=O)O)c2)cc1,outcome,[4],inactive
NC(CS)C(=O)O (stereo not given),outcome,[4],inactive
Cc1ccccc1Br,outcome,[4],inactive
same,Potency,[3],inactive
COc1ccc2cc(C=O)ccc2c1,outcome,[4],inactive
same,Potency,[3],inactive
C(=C(c1ccccc1)c1ccccc1)c1ccccc1,outcome,[4],inactive
same,Potency,[2],inactive
same,Potency,[3],inactive
CCCC(C)C(=O)O (stereo not given),outcome,[4],inactive
same,Potency,[2],inactive
same,Potency,[3],inactive
NC1CCN(c2cccc(Cl)n2)CC1,outcome,[4],inactive
same,Potency,[3],inactive
Cn1ccc2cc3c(cc21)CCN3C(=O)Nc1cccnc1,"activity change, negative = cytotoxicity",[4],-1.31% [at 19 µM]
same,Potency,[3],2310 nM (active)
same,outcome,[5],inactive
same,outcome,[6],inactive
COC(=O)C1=C(C)NC(C)=C(C(=O)OCC(C)=O)C1c1ccccc1[N+](=O)[O-] (stereo not given),outcome,[4],inactive
same,Potency,[3],inactive
Oc1cc(O)c2c(c1)O[C@H](c1ccc(O)c(O)c1)[C@H](O)C2,outcome,[4],inactive
same,Potency,[3],inactive
CN(C)C(=O)C(CCN1CCC(O)(c2ccc(Cl)cc2)CC1)(c1ccccc1)c1ccccc1,Potency,[2],inactive
same,Potency,[3],inactive
same,outcome,[5],inactive
same,outcome,[7],inactive
same,outcome,[6],inactive
same,outcome,[8],inactive
c1cc(CN2CCCCC2)cc(OCCCNc2nc3ccccc3s2)c1,Potency,[3],inactive
same,outcome,[5],inactive
same,outcome,[7],inactive
same,outcome,[9],inactive
same,outcome,[8],inactive
CCN(CC)C(=O)c1ccc(O)c(OC)c1,outcome,[5],inactive
same,outcome,[6],inactive
CCC(=O)Nc1cccc(N)c1,outcome,[4],inactive
same,Potency,[2],inactive
same,Potency,[3],inactive
C1C2OC2C2C1C1CC2C2OC12 (stereo not given),outcome,[4],inactive
same,Potency,[3],inactive
COc1ccc(NC(C)=O)cc1,outcome,[4],inactive
same,Potency,[3],inactive
CCC(=O)c1cccc(Cl)c1,outcome,[4],inactive
same,Potency,[2],inactive
same,Potency,[3],inactive
CCCCCCCCN(C)CCCCCCCC,outcome,[4],inactive
same,Potency,[2],inactive
same,Potency,[3],inactive
O=C(CCOCCOCCOCCOCCC(=O)Nc1c(I)cc(I)c(C(=O)O)c1I)Nc1c(I)cc(I)c(C(=O)O)c1I,Potency,[2],inactive
same,Potency,[3],inactive
OC[C@H]1O[C@@H]2O[C@H]3[C@H](O)[C@@H](O)[C@@H](O[C@H]4[C@H](O)[C@@H](O)[C@@H](O[C@H]5[C@H](O)[C@@H](O)[C@@H](O[C@H]6[C@H](O)[C@@H](O)[C@@H](O[C@H]7[C@H](O)[C@@H](O)[C@@H](O[C@H]8[C@H](O)[C@@H](O)[C@@H](O[C@H]9[C@H](O)[C@@H](O)[C@@H](O[C@H]1[C@H](O)[C@H]2O)O[C@@H]9CO)O[C@@H]8CO)O[C@@H]7CO)O[C@@H]6CO)O[C@@H]5CO)O[C@@H]4CO)O[C@@H]3CO,outcome,[4],inactive
same,Potency,[2],inactive
same,Potency,[3],inactive
OCCCCCCO,outcome,[4],inactive
same,Potency,[2],inactive
same,Potency,[3],inactive
COC(=O)c1ccc(C(=O)OC)c(C(=O)OC)c1,outcome,[4],inactive
same,Potency,[3],inactive
CC12CCC(CC1=O)C2(C)C (stereo not given),Potency,[2],inactive
same,Potency,[3],inactive
COc1ccc(N=[N+]([O-])c2ccc(OC)cc2)cc1,outcome,[4],inactive
same,Potency,[3],27 nM (active)
Cc1c(C)n(CCN(C)C)c2ccc(C(=O)OCCN(C)C)cc12,outcome,[4],inactive
same,Potency,[3],inactive
CCCCC1CCCCC(=O)O1 (stereo not given),outcome,[4],inactive
same,Potency,[3],inactive
CCN1CCCC1CNC(=O)c1cc(S(N)(=O)=O)ccc1OC (stereo not given),outcome,[4],inactive
same,Potency,[3],inactive
same,outcome,[5],inactive
same,outcome,[6],inactive
O=C(O)Cc1cc(I)c(Oc2cc(I)c(O)c(I)c2)c(I)c1,outcome,[4],inactive
same,Potency,[3],inactive
CCOC(=O)Cn1c(=O)sc2cccc(Cl)c21,outcome,[4],inactive
same,Potency,[3],inactive
CCC(C)OC(=O)N1CCCCC1CCO (stereo not given),outcome,[4],inactive
same,Potency,[2],inactive
same,Potency,[3],inactive
CCCCc1ccc2cccc(S(=O)(=O)O)c2c1,outcome,[4],inactive
same,Potency,[2],inactive
same,Potency,[3],inactive
COCCOC(=O)CC#N,Potency,[3],inactive
N#CCc1ccccc1[N+](=O)[O-],Potency,[3],inactive
O=S(=O)(c1cccc2cnccc12)N1CCCNCC1,outcome,[4],inactive
same,Potency,[2],29800 nM (active)
same,Potency,[3],inactive
CCCCCC[C@@H](CCC)C(=O)O,outcome,[4],inactive
same,Potency,[3],inactive
CC1=CC(=O)CCC1,outcome,[4],inactive
same,Potency,[2],inactive
same,Potency,[3],inactive
CCCCCCCCCCCCI,outcome,[4],inactive
same,Potency,[2],inactive
same,Potency,[3],inactive
CC(C)c1cccc(C(C)C)c1N,outcome,[4],inactive
same,Potency,[2],inactive
same,Potency,[3],inactive
Oc1ccc2c(c1)OC[C@@H](N1CCC(O)(c3ccc(F)cc3)CC1)[C@H]2O,Potency,[3],531 nM (active)
